According to PubChem BioAssay AID1159580 (chemical genetic matrix, 2015):
“And” between values parts separate entries of the source, which are not always exact repeats. Identical values can stand only once. The campaign covered roughly 5,500 compounds. About 2,000 (36%) were called active. Not shown: some 18% with an inconclusive outcome. Rule as the data show it: active = normalized growth mostly below about 0.91 (no sharp cut-off); inconclusive = no clear call, values can overlap the other calls; inactive = mostly above about 0.92. This is one part of the list.

Experiment: chemical genetic growth profiling, strain panel (AID 1159580);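 also: tested at 20 µM; growth read once vehicle control cultures reached saturation at 30 °C; 1 = growth at the plate median or of vehicle wells; lower values mean less growth of the strain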
Details: S. cerevisiae deletion strains, growth OD

Measured: normalized growth

CNC(C)C(O)c1ccccc1 (stereo not drawn)
inactive: locus YAL013W, strain DEP1, hits give low values 1 | locus YAL021C, strain ccr4, hits give low values 1.02 | locus YAL026C, strain drs2, hits give low values 0.997 | locus YAL030W, strain snc1, hits give low values 1.01 | locus YBL061C, strain skt5, hits give low values 1 | locus YBR009C, strain hhf1, hits give low values 0.993 | locus YBR021W, strain FUR4, hits give low values 1.01 | locus YBR023C, strain chs3, hits give low values 1.01 | locus YBR171W, strain sec66, hits give low values 1.02 | locus YBR229C, strain ROT2, hits give low values 1 | locus YBR231C, strain swc5, hits give low values 1.02 | locus YBR279W, strain paf1, hits give low values 1.01 | locus YCL011C, strain gbp2, hits give low values 1.01 | locus YCL016C, strain dcc1, hits give low values 1 | locus YCL029C, strain bik1, hits give low values 1.02 | locus YCL061C, strain MRC1, hits give low values 1.02 | locus YCL069W, strain vba3, hits give low values 1.02 | locus YCR088W, strain abp1, hits give low values 1.02 | locus YDL005C, strain med2, hits give low values 1.02 | locus YDL035C, strain GPR1, hits give low values 1.01 | locus YDL040C, strain nat1, hits give low values 1.01 | locus YDL074C, strain BRE1, hits give low values 1.02 | locus YDL101C, strain DUN1, hits give low values 1 | locus YDL134C, strain PPH21, hits give low values 1.01 | locus YDL185W, strain tfp1, hits give low values 1.01 | locus YDL192W, strain arf1, hits give low values 1.03 | locus YDR001C, strain nth1, hits give low values 1.01 | locus YDR069C, strain doa4, hits give low values 1.02 | locus YDR101C, strain arx1, hits give low values 1.03 | locus YDR137W, strain rgp1, hits give low values 1.03 | locus YDR150W, strain NUM1, hits give low values 1 | locus YDR159W, strain sac3, hits give low values 0.99 | locus YDR162C, strain NBP2, hits give low values 1 | locus YDR195W, strain ref2 0.995 | locus YDR297W, strain sur2, hits give low values 1.01 | locus YDR318W, strain mcm21, hits give low values 1.02 | locus YDR334W, strain swr1, hits give low values 1.02 | locus YDR335W, strain msn5, hits give low values 1.01 | locus YDR388W, hits give low values 1.02 | locus YDR392W, strain spt3, hits give low values 1 | locus YDR502C, strain sam2, hits give low values 1.02 | locus YEL003W, strain gim4, hits give low values 1.02 | locus YEL037C, strain rad23, hits give low values 1.01 | locus YEL061C, strain CIN8 (second series), hits give low values 1.02 | locus YEL061C, strain CIN8, hits give low values 1 | locus YER015W, strain faa2, hits give low values 1.02 | locus YER016W, strain bim1, hits give low values 1.01 | locus YER110C, hits give low values 1.04 | locus YER111C, strain swi4, hits give low values 1.01 | locus YER155C, strain BEM2 (second series), hits give low values 1.02 | locus YER155C, strain BEM2, hits give low values 1 | locus YER167W, strain BCK2, hits give low values 1 | locus YFR010W, strain ubp6, hits give low values 1.03 | locus YGL078C, strain dbp3, hits give low values 1.03 | locus YGL086W, strain mad1, hits give low values 1 | locus YGL167C, strain pmr1, hits give low values 1.02 | locus YGL173C, strain kem1, hits give low values 1.01 | locus YGL227W, strain vid30, hits give low values 1.01 | locus YGL240W, strain doc1, hits give low values 1.04 | locus YGL248W, strain PDE1, hits give low values 1.01 | locus YGL253W, strain hxk2, hits give low values 1.01 | locus YGR078C, strain PAC10, hits give low values 1.01 | locus YGR135W, strain pre9, hits give low values 1.03 | locus YGR252W, strain gcn5, hits give low values 1.01 | locus YHR013C, strain ard1, hits give low values 1.02 | locus YHR027C, strain rpn1, hits give low values 1.02 | locus YHR030C, strain SLT2, hits give low values 1 and 1.02 | locus YHR079C, strain IRE1 (second series), hits give low values 1.02 | locus YHR079C, strain IRE1, hits give low values 1.04 | locus YHR094C, strain hxt1, hits give low values 1.03 | locus YHR129C, strain ARP1, hits give low values 1 | locus YHR142W, strain chs7, hits give low values 1.02 | locus YHR200W, strain rpn10, hits give low values 1.02 | locus YIL066C, strain RNR3, hits give low values 1 | locus YIL073C, strain SPO22, hits give low values 1.06 | locus YIL125W, strain kgd1, hits give low values 1.02 | locus YIR030C, strain dcg1, hits give low values 1.02 | locus YJL092W, strain hpr5, hits give low values 1.01 | locus YJL095W, strain BCK1 (second series), hits give low values 1.01 | locus YJL095W, strain BCK1, hits give low values 0.99 and 0.983 | locus YJL115W, strain asf1, hits give low values 1.03 | locus YJL129C, strain trk1, hits give low values 1.03 | locus YJL134W, strain LCB3, hits give low values 1 | locus YJL154C, strain vps35, hits give low values 1.01 | locus YJL164C, strain tpk1, hits give low values 1.01 | locus YJL166W, strain qcr8, hits give low values 1.03 | locus YJL168C, strain set2, hits give low values 1.02 | locus YJL187C, strain SWE1 (second series), hits give low values 1
